# Measured values taken from PubChem BioAssay (EPA / NIEHS).
# Results filed as inconclusive are left out. Some compounds were tested as several samples or in several runs, with calls that do not always agree. Activity calls are given as the source filed them. Rule for the calls, unless noted: active = hit-call score of the fitted dose curve at least 0.9, where 1 is the maximum; inactive = score below 0.9.
# Experiments:
# [1] = read-out: Interleukin-8 (IL8), CXCL8 (gene 3576); assay: BSK_3C_IL8: BioMAP Diversity Plus: 3C Assay for Interleukin-8 (IL8) Biomarker Activity (AID 2283020); conditions: primary human endothelial cells (HUVEC); actives raise or lower the signal
# Outline: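 Using DMSO-treated wells as the baseline, bidirectional curve fitting was applied to ELISA-measured IL-8 from human umbilical vein endothelial cultures sampled 24 h after compound addition.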
# [2] = read-out: Monokine induced gamma interferon (MIG), CXCL9 (gene 4283); assay: BSK_3C_MIG: BioMAP Diversity Plus: 3C Assay for Monokine induced gamma interferon (MIG) Biomarker Activity (AID 2283021); conditions: primary human endothelial cells (HUVEC); actives raise or lower the signal
# Outline: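 ELISA-measured MIG in dosed HUVEC 3C cultures at 24 h, analysed by bidirectional fitting with DMSO defining baseline activity.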
# [3] = biological target: human Vitamin D Receptor (VDR), VDR (gene 7421) (UniProt P11473); assay: ATG_VDR_TRANS: Attagene TRANS-FACTORIAL HepG2 Assay for human Vitamin D Receptor (VDR) (AID 2283022; active = hit-call score of the fitted dose curve at least 0.9, where 1 is the maximum)
# Chain of human Vitamin D Receptor (VDR), VDR (gene 7421) (P11473 whole entry, looked up, the tested form may be a part): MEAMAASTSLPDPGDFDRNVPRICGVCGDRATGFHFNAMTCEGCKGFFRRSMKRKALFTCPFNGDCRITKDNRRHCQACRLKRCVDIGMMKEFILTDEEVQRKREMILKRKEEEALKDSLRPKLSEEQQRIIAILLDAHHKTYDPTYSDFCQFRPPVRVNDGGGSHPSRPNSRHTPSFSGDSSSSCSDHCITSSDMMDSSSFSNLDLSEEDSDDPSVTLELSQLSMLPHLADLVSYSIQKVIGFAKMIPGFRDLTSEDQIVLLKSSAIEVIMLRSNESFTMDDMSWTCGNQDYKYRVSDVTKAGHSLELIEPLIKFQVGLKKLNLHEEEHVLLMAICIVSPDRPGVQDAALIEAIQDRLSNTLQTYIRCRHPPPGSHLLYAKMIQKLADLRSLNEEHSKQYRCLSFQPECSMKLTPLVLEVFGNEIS
# Outline: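 HepG2 cells were transiently transfected with GAL4-UAS reporter units and a chimeric VDR-Gal4 construct, then dosed for 24 hours. Reporter mRNA was quantified by RT-PCR, fluorescent labeling, HpaI digestion and capillary electrophoresis; gain of signal analysed vs DMSO.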
# [4] = read-out: Matrix Metallopeptidase 1 (MMP1), MMP1 (gene 4312); assay: BSK_BE3C_MMP1: BioMAP Diversity Plus: BE3C Assay for Matrix Metallopeptidase 1 (MMP1) Biomarker Activity (AID 2283024); conditions: primary human bronchial epithelial cells; actives raise or lower the signal
# Outline: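 In this multiplexed primary-cell system, human bronchial epithelium received chemicals for 24 h before an ELISA for MMP1. Values reflect bidirectional fits normalised to the DMSO baseline.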
# [5] = BSK_3C_Vis: BioMAP Diversity Plus: 3C Assay for Morphology Visualization (AID 2283025); conditions: primary human endothelial cells (HUVEC);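 note: light microscopy image of cell morphology used as background control; fitted both ways so gain or loss versus DMSO counts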
# Outline: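 Light-microscopy morphology readout, 24 h exposure, human primary umbilical vein endothelium; analysed relative to DMSO with bidirectional fitting.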
# [6] = read-out: Pselectin, SELP (gene 6403); assay: BSK_4H_Pselectin: BioMAP Diversity Plus: 4H Assay for Pselectin Biomarker Activity (AID 2283026); conditions: primary human endothelial cells (HUVEC); actives raise or lower the signal
# Outline: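 Bidirectional fits against DMSO gave the endpoint. Cells: primary human umbilical vein endothelium, chemical-treated for 24 h before ELISA detection of P-selectin.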
# [7] = BSK_4H_SRB: Viability Assessment in the BioMAP Diversity Plus: 4H Assay (AID 2283027); conditions: primary human endothelial cells (HUVEC);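 note: cells exposed to compound for 24 h before staining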;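 for AC50: curves fitted both ways versus DMSO so AC50 may be loss or gain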
# Outline: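 Cytotoxicity read-out in primary human endothelial cells: after 24 h compound exposure, cells were TCA-fixed (10%), stained with 0.1% SRB and absorbance taken at 560 nm. Values fitted in both directions relative to DMSO.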
# [8] = BSK_BE3C_SRB: Viability Assessment in the BioMAP Diversity Plus: BE3C Assay (AID 2283028); conditions: primary human bronchial epithelial cells
# Outline: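 Human bronchial epithelial primary cells in confluent culture, 24 h after chemical dosing; total protein by 0.1% SRB staining after 10% TCA fixation, read at 560 nm. Bidirectional fitting versus DMSO baseline.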
# [9] = read-out: Thrombomodulin, THBD (gene 7056); assay: BSK_3C_Thrombomodulin: BioMAP Diversity Plus: 3C Assay for Thrombomodulin Biomarker Activity (AID 2283029); conditions: primary human endothelial cells (HUVEC); actives raise or lower the signal
# Outline: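 In a multiplexed primary-cell system, human umbilical vein endothelium received chemical and was assayed 24 h later for thrombomodulin by ELISA. Parallel cultures were SRB-stained (0.1% SRB after 10% TCA fixation, read at 560 nm) to flag cytotoxicity.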
# [10] = read-out: Urokinase-type plasminogen activator receptor (uPAR), PLAUR (gene 5329); assay: BSK_4H_uPAR: BioMAP Diversity Plus: 4H Assay for Urokinase-type plasminogen activator receptor (uPAR) Biomarker Activity (AID 2283030); conditions: primary human endothelial cells (HUVEC); actives raise or lower the signal
# Outline: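 Human umbilical vein endothelial cells in the 4H system, 24 h after chemical dosing. Cell-surface uPAR measured by ELISA, fitted in both directions versus DMSO; cytotoxicity checked by SRB total protein in parallel cultures.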
# [11] = read-out: Human Leukocyte Antigen - DR isotype (HLADR), HLA-DRA (gene 3122); assay: BSK_BE3C_HLADR: BioMAP Diversity Plus: BE3C Assay for Human Leukocyte Antigen - DR isotype (HLADR) Biomarker Activity (AID 2283032); conditions: primary human bronchial epithelial cells; actives raise or lower the signal
# Outline: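 BioMAP BE3C format: human bronchial epithelium, 24 h compound treatment, ELISA detection of HLA-DR, with bidirectional analysis relative to DMSO.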
# [12] = read-out: Vascular cell adhesion molecule 1 (VCAM1), VCAM1 (gene 7412); assay: BSK_4H_VCAM1: BioMAP Diversity Plus: 4H Assay for Vascular cell adhesion molecule 1 (VCAM1) Biomarker Activity (AID 2283033); conditions: primary human endothelial cells (HUVEC); actives raise or lower the signal;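 for outcome: cell-surface VCAM-1 protein measured by ELISA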
# Outline: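 In this human endothelial (HUVEC) system, biomarker ELISA was run 24 h after compound addition, and total protein in parallel wells was assessed by SRB at 560 nm; DMSO served as negative control.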
# [13] = read-out: Interferon-gamma inducible Protein 10 (IP10), CXCL10 (gene 3627); assay: BSK_BE3C_IP10: BioMAP Diversity Plus: BE3C Assay for Interferon-gamma inducible Protein 10 (IP10) Biomarker Activity (AID 2283034); conditions: primary human bronchial epithelial cells; actives raise or lower the signal
# Outline: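 BE3C cells (human bronchial epithelial, primary); 24 h exposure; ELISA for IP-10; DMSO-referenced bidirectional fit.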
# [14] = read-out: Monokine induced gamma interferon (MIG), CXCL9 (gene 4283); assay: BSK_BE3C_MIG: BioMAP Diversity Plus: BE3C Assay for Monokine induced gamma interferon (MIG) Biomarker Activity (AID 2283035); conditions: primary human bronchial epithelial cells; actives raise or lower the signal;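 note: MIG protein measured by ELISA in BE3C cultures after 24 h of dosing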
# Outline: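 ELISA quantified MIG after 24 h exposure of primary bronchial epithelial cultures, analysed in both directions relative to DMSO. Cytotoxicity tracked in parallel cultures by sulforhodamine B staining.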
# [15] = read-out: Transforming growth factor beta 1 (TGFb1), TGFB1 (gene 7040); assay: BSK_BE3C_TGFb1: BioMAP Diversity Plus: BE3C Assay for Transforming growth factor beta 1 (TGFb1) Biomarker Activity (AID 2283036;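 note: TGF-b1 protein level measured by ELISA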); conditions: primary human bronchial epithelial cells; actives raise or lower the signal
# Outline: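 TGF-b1 measured via ELISA, 24 h after chemical dosing of human bronchial epithelial cells (BE3C). Overt cytotoxicity assessed in parallel by SRB (0.1%, TCA-fixed, 560 nm); analysis bidirectional relative to DMSO.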
# [16] = read-out: Plasminogen activator inhibitor-1 (PAI1), SERPINE1 (gene 5054); assay: BSK_BE3C_PAI1: BioMAP Diversity Plus: BE3C Assay for Plasminogen activator inhibitor-1 (PAI1) Biomarker Activity (AID 2283037); conditions: primary human bronchial epithelial cells; actives raise or lower the signal
# Outline: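 In this multiplexed primary-cell system, bronchial epithelial cells receive test chemical and are sampled at 24 h. PAI-1 is read by ELISA, with DMSO serving as negative control for bidirectional fitting.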
# [17] = read-out: urokinase plasminogen activator (uPA), PLAU (gene 5328); assay: BSK_BE3C_uPA: BioMAP Diversity Plus: BE3C Assay for urokinase plasminogen activator (uPA) Biomarker Activity (AID 2283038); conditions: primary human bronchial epithelial cells; actives raise or lower the signal;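 note: uPA protein level quantified by ELISA in cell cultures; uPA read one day after compound addition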
# Outline: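 Primary human bronchial epithelial cells, uPA measured by ELISA 24 h after dosing. Bidirectional change relative to DMSO; cytotoxicity checked in parallel cultures by sulforhodamine B total-protein staining.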
# [18] = BSK_3C_SRB: Viability Assessment in the BioMAP Diversity Plus: 3C Assay (AID 2283023); conditions: primary human endothelial cells (HUVEC);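 note: fitted both ways against DMSO so a hit may be signal rise or drop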
# Outline: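 Human umbilical vein endothelial cells in the 3C system, treated 24 h. Total protein measured by 0.1% sulforhodamine B staining after 10% TCA fixation, read at 560 nm; bidirectional fit versus DMSO.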
smiles,measurement,setting,value
C[C@]12CC[C@@H]3c4ccc(O)cc4CC[C@H]3[C@@H]1CC[C@@H]2O,outcome,[1],inactive
same,outcome,[2],inactive
same,outcome,[3],inactive
same,outcome,[4],inactive
same,AC50,[5],13.7 µM (active)
same,outcome,[6],inactive
same,AC50,[7],12.4 µM (active)
same,outcome,[8],inactive
same,outcome,[9],inactive
same,AC50,[10],8.9 µM (active)
same,outcome,[11],inactive
same,outcome,[12],inactive
same,outcome,[13],inactive
same,outcome,[14],inactive
same,outcome,[15],inactive
same,outcome,[16],inactive
same,outcome,[17],inactive
O=S(=O)(O)C(F)(F)C(F)(F)OC(F)(F)C(F)(F)F,AC50,[1],5.95 µM (active)
same,outcome,[1],inactive
same,outcome,[2],inactive
same,outcome,[18],inactive
same,AC50,[4],42.9 µM (active)
same,outcome,[4],inactive
same,outcome,[6],inactive
same,outcome,[7],inactive
same,outcome,[8],inactive
same,outcome,[9],inactive
same,outcome,[10],inactive
same,outcome,[11],inactive
same,outcome,[12],inactive
same,outcome,[13],inactive
same,outcome,[14],inactive
same,outcome,[16],inactive
same,outcome,[17],inactive
CCCCCCCCCCCCS,AC50,[1],20 µM (active)
same,outcome,[2],inactive
same,outcome,[3],inactive
same,AC50,[18],26.5 µM (active)
same,AC50,[4],20 µM (active)
same,AC50,[5],20 µM (active)
same,AC50,[6],20 µM (active)
same,AC50,[7],29.6 µM (active)
same,outcome,[8],inactive
same,outcome,[9],inactive
same,outcome,[10],inactive
same,AC50,[11],20 µM (active)
same,AC50,[12],11.2 µM (active)
same,AC50,[13],20 µM (active)
same,outcome,[14],inactive
same,outcome,[15],inactive
same,outcome,[16],inactive
same,outcome,[17],inactive
